PubChem BioAssay
Activity calls are given as the source filed them. Unless noted, how the calls were made is not given here.

Columns and labels:
[1] = system: Wnt5a (protein binding on small-molecule microarray); test: Wnt5a binders on small-molecule microarray, primary screen, biophysical, 635/667 nm fluorescence (AID 1142); details: 635 nm fluorescence, higher = more signal;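 further: fluorescence read at 667 nm with signal to noise per printed feature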
[2] = cell viability in Huh7 cells, primary screen, cytotoxicity control for HCV replication inhibitor project, CellTiter-Glo luminescence, basal, 48 h (AID 1143); details: Huh7 HCV replicon, higher = more signal, called active from +8 up or from −8 down;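 further: Huh7 hepatoma cells carrying a hepatitis C replication reporter with no stimulus; test concentration not given here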
[3] = P. aeruginosa biofilm formation inhibitors, primary screen, PAO1 strain, BacTiter-Glo luminescence, LB-PBS (AID 1144); details: 12 h, higher = more signal
[4] = CREB reporter modulators without forskolin, primary screen, cell-based, PC12, CRE-LacZ reporter, unstimulated (AID 1145); details: no forskolin, luminescence, 4.5 h, higher = more signal, called active from +8 up or from −8 down
[5] = CREB reporter modulators under forskolin, primary screen, cell-based, PC12, CRE-LacZ reporter, forskolin-stimulated (AID 1146); details: luminescence, 4.5 h, higher = more signal, called active from +8 up or from −8 down;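 further: PC12 cells with 6xCRE LacZ reporter stimulated by forskolin 10 µM; beta-galactosidase reporter signal reflecting CREB driven transcription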
[6] = biological target: Streptavidin (Streptomyces avidinii) (UniProt P22629); test: streptavidin binders on small-molecule microarray, primary screen, artefact control for SMM compound annotation, biophysical, 635/667 nm fluorescence (AID 1147); details: streptavidin binding, higher = more signal;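 further: signal reflects streptavidin binding to arrayed compounds as a control protein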
[7] = small-molecule binders of probe aInhba, primary screen, biochemical, small-molecule microarray, 635/667 nm fluorescence (AID 1148); details: higher = more signal;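 further: score merges 667nm spot fluorescence with signal-to-noise for antibody binding to printed compounds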
Torsin-1A (Homo sapiens) [8] = biological target: Torsin-1A (Homo sapiens) (UniProt O14656); test: torsin A binders from cell lysate, primary screen, small-molecule microarray, wild-type, 635/667 nm (AID 1149); details: COS7 hTOR1A-WT lysate, 635 nm fluorescence, higher = more signal
Torsin-1A (Homo sapiens) [9] = biological target: Torsin-1A (Homo sapiens) (UniProt O14656); test: small-molecule binders of mutant TOR1A in lysate, primary screen, cell lysate, small-molecule microarray, COS7 lysate, 635/667 nm fluorescence (AID 1150); details: COS7 hTOR1A mutant lysate, 635 nm fluorescence, higher = more signal;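 further: score pools 667 nm emission and signal to noise measuring lysate protein binding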
[10] = system: Sonic hedgehog protein (Shh); test: small-molecule binders of Shh protein, primary screen, biochemical, small-molecule microarray, 635/667 nm fluorescence (AID 1151); details: small-molecule microarray binding, 635 nm fluorescence; higher = more signal;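 further: Shh protein binding to compounds spotted on small-molecule microarray slides; score combines spot fluorescence intensity with signal-to-noise across triplicate slides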
[11] = E. coli DRC41 culture turbidity changes, primary screen, E. coli filamentation inducer project, strain DRC41, OD650, 48 h (AID 1152);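 further: E. coli MC1000 strain DRC41 lacking acrAB efflux pump and sulA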; details: E. coli DRC41 (acrAB sulA), higher = more signal, called active from +8 up or from −8 down
[12] = small-molecule binders of probe aLefty1, primary screen, biochemical, small-molecule microarray, 635/667 nm fluorescence (AID 1153); details: higher = more signal;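 further: score merges spot fluorescence with signal-to-noise ratio from the scanned slide images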
[13] = PSAC antagonists in infected red cells, primary screen, cell-based, P. falciparum Indochina, OD700, 1 h (AID 1154); details: P. falciparum Indochina infected RBC osmotic lysis, higher = more signal, called active from +8 up or from −8 down
[14] = PSAC antagonists in infected red cells, primary screen, cell-based, P. falciparum Indochina, OD700, 2 h (AID 1155);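 further: lysis reports solute entry through the parasite surface anion channel PSAC; channel blockers reduce lysis of infected cells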; details: P. falciparum Indochina infected erythrocytes, osmotic lysis OD700; higher = more signal, called active from +8 up or from −8 down
[15] = osmotic lysis modulators in infected erythrocytes, primary screen, PSAC antagonist project, cell-based, P. falciparum Indochina, OD700, 3 h (AID 1156); details: higher = more signal, called active from +8 up or from −8 down
[16] = PSAC antagonists in infected red cells, primary screen, cell-based, P. falciparum Indochina, OD700, 18 h (AID 1157); details: P. falciparum Indochina infected erythrocytes, osmotic lysis OD700, 18 h; higher = more signal, called active from +8 up or from −8 down
[17] = modulators of S6 phosphorylation in cells, primary screen, cell-based, A549, cytoblot, luminescence, serum-stimulated (AID 1158); details: A549 phospho-S6 cytoblot, 5 h, higher = more signal;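 further: serum-stimulated A549 lung adenocarcinoma cells; signal is phosphorylated S6 detected by cytoblot immunostaining with HRP secondary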
[18] = biological target: NADPH oxidase 2 (Homo sapiens) (UniProt P04839); test: NOX2-dependent H2O2 signal modulators, primary screen, NOX inhibitor project, cell-based, HEK293-NOX2, PMA-stimulated, Amplex Red fluorescence (AID 1159); details: 45 min, higher = more signal, called active from +8 up or from −8 down; further: test concentration not given here
[19] = biological target: NADPH oxidase 4 (Homo sapiens) (UniProt Q9NPH5); test: NOX4-dependent H2O2 signal modulators, primary screen, NOX inhibitor project, cell-based, HEK293-NOX4, tetracycline-induced, Amplex Red fluorescence (AID 1160); details: 45 min, higher = more signal, called active from +8 up or from −8 down
[20] = biological target: NADPH oxidase 5 (Homo sapiens) (UniProt Q96PH1); test: NOX5-dependent H2O2 signal modulators, primary screen, NOX inhibitor project, cell-based, HEK293-NOX5, Amplex Red fluorescence (AID 1161); details: HEK293-NOX5, ionomycin, 45 min, higher = more signal
NADPH oxidase 5 (Homo sapiens), sequence (Q96PH1 whole entry, looked up): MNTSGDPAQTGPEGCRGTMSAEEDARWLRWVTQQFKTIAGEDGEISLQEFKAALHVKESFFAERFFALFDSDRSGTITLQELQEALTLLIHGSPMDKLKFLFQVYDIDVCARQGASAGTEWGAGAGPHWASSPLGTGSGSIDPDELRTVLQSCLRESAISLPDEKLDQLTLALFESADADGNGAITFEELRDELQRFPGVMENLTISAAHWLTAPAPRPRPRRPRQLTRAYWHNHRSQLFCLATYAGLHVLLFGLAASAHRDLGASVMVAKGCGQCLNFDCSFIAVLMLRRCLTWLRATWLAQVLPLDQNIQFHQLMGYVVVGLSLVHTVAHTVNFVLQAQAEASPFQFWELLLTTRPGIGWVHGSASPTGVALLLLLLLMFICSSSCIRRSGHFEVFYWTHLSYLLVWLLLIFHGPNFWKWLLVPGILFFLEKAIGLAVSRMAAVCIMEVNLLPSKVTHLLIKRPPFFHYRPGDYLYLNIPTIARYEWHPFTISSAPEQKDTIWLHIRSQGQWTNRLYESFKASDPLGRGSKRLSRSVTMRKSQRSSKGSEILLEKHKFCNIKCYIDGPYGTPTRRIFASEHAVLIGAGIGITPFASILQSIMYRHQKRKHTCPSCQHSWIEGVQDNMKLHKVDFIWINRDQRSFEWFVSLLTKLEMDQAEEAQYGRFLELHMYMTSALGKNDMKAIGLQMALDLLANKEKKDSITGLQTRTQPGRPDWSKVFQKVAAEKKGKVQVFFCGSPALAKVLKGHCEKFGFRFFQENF

Torsin-1A (Homo sapiens), sequence (O14656 whole entry, looked up): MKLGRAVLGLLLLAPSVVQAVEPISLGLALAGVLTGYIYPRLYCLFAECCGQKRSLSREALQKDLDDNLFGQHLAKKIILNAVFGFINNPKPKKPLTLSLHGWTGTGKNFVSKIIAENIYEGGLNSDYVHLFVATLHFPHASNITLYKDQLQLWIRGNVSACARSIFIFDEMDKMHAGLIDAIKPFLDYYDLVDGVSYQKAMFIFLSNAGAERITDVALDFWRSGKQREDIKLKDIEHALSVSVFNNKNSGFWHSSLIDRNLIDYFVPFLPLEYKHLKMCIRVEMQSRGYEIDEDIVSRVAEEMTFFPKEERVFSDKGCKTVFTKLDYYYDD
NADPH oxidase 2 (Homo sapiens), sequence (P04839 whole entry, looked up): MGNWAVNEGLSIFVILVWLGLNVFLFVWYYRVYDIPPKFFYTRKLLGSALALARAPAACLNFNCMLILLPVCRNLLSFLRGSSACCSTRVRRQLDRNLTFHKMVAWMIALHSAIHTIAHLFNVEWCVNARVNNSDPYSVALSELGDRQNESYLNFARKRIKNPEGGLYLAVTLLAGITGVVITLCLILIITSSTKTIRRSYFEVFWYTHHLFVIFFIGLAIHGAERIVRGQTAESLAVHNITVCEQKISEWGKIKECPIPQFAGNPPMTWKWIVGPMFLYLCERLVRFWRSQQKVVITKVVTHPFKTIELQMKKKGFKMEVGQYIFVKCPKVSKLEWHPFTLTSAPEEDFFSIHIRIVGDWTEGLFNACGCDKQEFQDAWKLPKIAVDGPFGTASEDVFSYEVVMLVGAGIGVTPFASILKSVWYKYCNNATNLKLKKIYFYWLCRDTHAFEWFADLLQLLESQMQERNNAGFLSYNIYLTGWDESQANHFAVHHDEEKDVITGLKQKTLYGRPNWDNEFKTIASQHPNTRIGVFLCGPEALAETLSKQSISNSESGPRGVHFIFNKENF
NADPH oxidase 4 (Homo sapiens), sequence (Q9NPH5 whole entry, looked up): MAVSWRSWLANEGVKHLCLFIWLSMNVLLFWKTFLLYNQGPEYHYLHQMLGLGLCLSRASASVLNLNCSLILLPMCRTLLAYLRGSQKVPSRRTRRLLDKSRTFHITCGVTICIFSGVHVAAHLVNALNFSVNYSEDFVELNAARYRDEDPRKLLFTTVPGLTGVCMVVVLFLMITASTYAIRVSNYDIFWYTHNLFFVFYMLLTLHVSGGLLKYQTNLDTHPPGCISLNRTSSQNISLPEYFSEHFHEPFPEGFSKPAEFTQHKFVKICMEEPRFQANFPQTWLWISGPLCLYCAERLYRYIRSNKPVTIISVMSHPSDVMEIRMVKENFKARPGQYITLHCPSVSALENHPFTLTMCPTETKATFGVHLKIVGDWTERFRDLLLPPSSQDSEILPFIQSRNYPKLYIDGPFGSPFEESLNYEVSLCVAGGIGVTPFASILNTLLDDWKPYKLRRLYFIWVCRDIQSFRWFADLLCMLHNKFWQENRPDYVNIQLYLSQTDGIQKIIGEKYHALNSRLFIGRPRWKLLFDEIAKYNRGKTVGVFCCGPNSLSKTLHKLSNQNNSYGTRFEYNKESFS
Streptavidin (Streptomyces avidinii), sequence (P22629 whole entry, looked up): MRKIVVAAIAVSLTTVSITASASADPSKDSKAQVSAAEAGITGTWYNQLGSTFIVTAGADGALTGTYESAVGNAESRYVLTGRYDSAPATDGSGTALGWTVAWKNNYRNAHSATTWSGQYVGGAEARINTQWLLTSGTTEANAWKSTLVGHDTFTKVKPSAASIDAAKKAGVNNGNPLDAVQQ

Row | SMILES | composite z-score [1] | z-score [2] | z-score [3] | z-score [4] | z-score [5] | composite z-score [6] | composite z-score [7] | composite z-score (Torsin-1A (Homo sapiens) [8]) | composite z-score (Torsin-1A (Homo sapiens) [9]) | composite z-score [10] | z-score [11] | composite z-score [12] | z-score [13] | z-score [14] | z-score [15] | z-score [16] | z-score [17] | z-score [18] | z-score [19] | z-score [20]
1 | CCCCCN1CC=CC23O[C@@H]4/C=C\CCCOC(=O)C4[C@H]2C(=O)N(CCCO)[C@@H]3C1=O (stereo not given in full) | 0.132 | 0.37 (inactive) | -1.17 (inactive) | -0.619 (inactive) | -0.812 (inactive) | -0.413 | -0.233 | 2.02 | 2.27 | -0.163 | 2.27 (inactive) | -0.353 | 1.33 (inactive) | 0.212 (inactive) | -1.43 (inactive) | -0.678 (inactive) | 0.696 | 1.46 (inactive) | 0.42 (inactive) | 2.13
2 | CCCC=C(CCC)[C@@H](NC(=O)Oc1ccc(F)cc1)c1ccc(C(=O)OC)cc1 | 0.0931 | -3.08 (inactive) | -0.135 (inactive) | 0.194 (inactive) | 1.43 (inactive) | 1.55 | 0.329 | -0.0302 | 0.262 | -0.69 | -0.755 (inactive) | 0.221 | 0.454 (inactive) | 1.34 (inactive) | -1.54 (inactive) | 1.35 (inactive) | 0.298 | -0.395 (inactive) | -1.17 (inactive) | -0.592
3 | CS(=O)(=O)CCOC(=O)C1=CC(CCCO)=CC(c2ccc(CN3CCCC3)cc2)N(Cc2cc3c(cc2Br)OCO3)C=C1C(=O)OCCS(C)(=O)=O (stereo not given) | 0.592 | -0.277 (inactive) | 0.814 (inactive) | 4.06 (inactive) | -1.45 (inactive) | 1.5 | 0.229 | 2.09 | 2.13 | 0.404 | -0.357 (inactive) | 0.485 | 0.246 (inactive) | -0.211 (inactive) | 1.14 (inactive) | 0.111 (inactive) | -0.606 | 2.54 (inactive) | 0.524 (inactive) | 0.597
4 | O=C1NC(=O)C2C1C=CC(C(O)C(c1ccccc1)c1ccccc1)N2Nc1ccc(Cl)cc1Cl (stereo not given) | 0.223 | -1.78 (inactive) | -0.548 (inactive) | -0.14 (inactive) | 0.253 (inactive) | 1.23 | 0.102 | -0.614 | -0.0412 | -0.566 | -1.53 (inactive) | 0.42 | 8.4 (active) | 2.11 (inactive) | 0.537 (inactive) | 2.49 (inactive) | -1.02 | -0.421 (inactive) | -5.03 (inactive) | -2.4
5 | COC(=O)c1c(CC[C@@H](CO)NC(=O)N2CCC[C@H]2Cn2cc(-c3ccccn3)nn2)oc(C(C)=O)c1C(=O)OC | -0.249 | -1.44 (inactive) | -0.95 (inactive) | 0.395 (inactive) | -0.0037 (inactive) | -0.281 | -0.0178 | 0.0323 | 1.2 | 0.515 | 1.04 (inactive) | -0.101 | 1.58 (inactive) | -0.448 (inactive) | -0.315 (inactive) | -0.741 (inactive) | 0.882 | -2.6 (inactive) | -1.44 (inactive) | -1.84
6 | CCOC(=O)C[C@H]1[C@H](OC(=O)Cc2ccc3c(c2)OCO3)[C@@H](NC(=O)c2ccc(-c3ccccc3)cc2)c2cc(OCCCO)ccc2N1C(=O)c1ccc2ccccc2n1 | 0.317 | -4.97 (inactive) | -0.157 (inactive) | 4.93 (inactive) | -0.87 (inactive) | 1.41 | -0.231 | -0.184 | 0.438 | 0.0508 | 1.55 (inactive) | -0.0536 | 8.44 (active) | 0.67 (inactive) | -0.352 (inactive) | -0.258 (inactive) | 2.85 | -2.09 (inactive) | -1.28 (inactive) | -1.21
7 | CCCCc1cn(C[C@H](Cc2ccccc2)NC(=O)N[C@H](CO)CCc2oc(C(C)=O)c(C(=O)OC)c2C(=O)OC)nn1 | 0.276 | -2.8 (inactive) | -1.09 (inactive) | 1.02 (inactive) | 0.549 (inactive) | 0.881 | -0.0448 | 0.992 | 0.454 | 1.99 | 0.135 (inactive) | 0.086 | 1.66 (inactive) | -0.983 (inactive) | 1.21 (inactive) | -0.496 (inactive) | 0.847 | -4.81 (inactive) | -2.87 (inactive) | -2.48
8 | CCCC[C@H]1OB(O)C[C@H]2C1=C(COc1ccccc1)C[C@H]1C(=O)N(C)C(=O)[C@H]12 | 0.195 | -0.348 (inactive) | 1.04 (inactive) | 1.77 (inactive) | 0.899 (inactive) | -0.385 | -0.0933 | -0.212 | 0.138 | 0.853 | -0.882 (inactive) | -0.0989 | 1.31 (inactive) | -0.252 (inactive) | -0.761 (inactive) | 0.232 (inactive) | -0.149 | -0.405 (inactive) | 0.509 (inactive) | 0.224
